From the supplement of paper PMC6555819

What was measured:
Experiment in all cases: PBM binding z-score (relative to random genomic background probes); higher = stronger binding; sequences stand for … in GC…GCGATTGACAGCGTAGAATGAAGG
[1] = tested on: RARb homodimer (NR concentration 270 nM)
Summary of the method: (§1)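 Probes were double-stranded and carried 34-nt variable regions with direct-repeat seeds, single-nucleotide variants, half-site ablations and random human genomic background sequences, printed on custom Agilent 4×180K protein-binding microarrays. Arrays were incubated 1 h with ligand-free nuclear receptor dimers in PBS pH 7.4, 2% milk, 0.02% Triton X-100, 1 mM DTT, 0.2 mg/mL BSA and 0.4 mg/ml salmon testes DNA. Antibodies against each partner (one per run) detected binding, and scanned fluorescence was regression-normalized. Binding z-scores use the random background probes as reference.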

[2] = tested on: RARg:RXRa (NR concentration 270 nM, RXRa partner concentration 90 nM)
Summary of the method: as §1

[3] = tested on: RARg homodimer (NR concentration 270 nM)
Summary of the method: as §1

[4] = tested on: RXRa DBDmut IVT, anti-RXR (DBD mutation: RXRa K156A/R161A, NR concentration 90 nM)
Summary of the method: as §1

[5] = tested on: RXRa homodimer (NR concentration 180 nM)
Summary of the method: as §1

[6] = tested on: THRa:RXRa (NR concentration 90 nM, RXRa partner concentration 90 nM)
Summary of the method: as §1

[7] = tested on: THRa homodimer (NR concentration 90 nM)
Summary of the method: as §1

[8] = tested on: VDR homodimer (NR concentration 270 nM)
Summary of the method: as §1

Sequence	PBM binding z-score [1]	PBM binding z-score [2]	PBM binding z-score [3]	PBM binding z-score [4]	PBM binding z-score [5]	PBM binding z-score [6]	PBM binding z-score [7]	PBM binding z-score [8]
CCTAGTTGGTGAAGGTCACACACGCTATAGGTAC	4.26	4.01	4.06	1.36	3.65	2.89	1.2	2.3
TCTAGTTGCTCAAAGGTCACACACTCGAAATGCG	5.02	5.93	5.78	1.88	6.66	3.76	1.89	2.12
CCTCCTGGGCCAAAGGTCATTGATTCCAATGCTC	4.24	5.81	4.61	0.646	6.35	3.17	0.804	2.32
ATCAAAAGGTCGACGAGGTGAGTATACACCGTTT	3.3	4.4	4.08	1.52	4.69	3.9	1.05	0.947
TAGCCTAGGTCATGCAGGGGCCAGTATAGAAAGC	3.35	6.15	4.48	0.31	3.12	3.29	0.474	0.435
TCGAGTAGGTTAGGGGCATTTAGAATGGCGTCGA	0.875	0.265	0.0778	0.475	0.534	0.793	0.327	0.777
ATCGAAAGGTCGAAGGTGGGTATACCCACCCGAA	2.02	3.9	3.4	0.146	4.23	1.81	-0.334	0.567
CCTATTAGTTGACCAGAAGGGCAACCGAAGCTCG	1.88	1.45	0.985	0.633	0.786	0.606	0.383	0.595
TAGCCTCGGTCATGGGCCAGTATACCACGCGAAC	1.72	1.72	2.42	-1.4	0.378	0.05	-0.217	-0.408
TCTAGCAGGCCAGAAGGTCACTCAAGAGGTACGG	3.87	3.95	3.46	0.459	3.15	2.28	0.225	1
AGAACGAGGGCACGCTGAGTTGAAAGCAGAGTAG	1.16	2.34	2.15	2	1.46	2.13	-0.233	0.663
ATATGTAGGTTTAGGGTCATTCAGGTTGGTTCGC	3.05	3.53	2.43	2.74	4.4	4.23	4.2	4.83
TGTTGTAGATCAACAGGAGGTTAAGAAAGATCGA	0.36	1.06	0.365	-0.89	0.741	0.863	-0.492	-0.0284
ACTCGCAGGACAAAGGTCAGAGCTACGCCAGTGA	4.26	5.2	5.21	0.845	5.45	3.03	0.0955	0.474
CCTGCTAGGTCATGGTCAGCAAATCTACAGTATG	2.81	4.02	4.6	1.74	2.84	3.09	1.37	0.339
TGTCAAAGTTCAAAGGTACCGTAAGTATCCACAC	4	5.69	5.77	4.44	5.81	2.65	-0.264	4.24
GCTACCAGGCCATTTGGGTCACTCAATGACGGGC	2.15	1.21	1.57	0.386	0.86	2.21	1.39	0.491
ATAAGTAGGTTATCGGGTCATTCAGTTTGCGCAT	3.12	3.44	2.43	1.57	3.55	3.29	2.93	4.49
CGAACGAGGGCATGAGTTGATAGCCAATGCCGAT	0.853	1.34	1.88	2.3	1	1.24	-0.039	1.56

Sequence	PBM binding z-score [1]	PBM binding z-score [2]	PBM binding z-score [3]	PBM binding z-score [4]	PBM binding z-score [5]	PBM binding z-score [6]	PBM binding z-score [7]	PBM binding z-score [8]
CGAACTAGGTCATTGACAGGACAGTGTATAGTAA	2.93	4.51	4.13	2.69	2.38	3.02	0.913	1.47
CCAGACAGCTGAGAAGGTAACTCAGCCTCGATTA	-0.378	-0.436	-0.0751	-0.0865	-0.206	-0.157	-0.306	-0.494
ATACCAAGGTGATTGTGAGGTCGTTGATACTAAC	2.03	2.19	1.08	1.27	1.59	3.66	2.94	3.33
GATACCGGGTCAGCTAGAGGCCAGAGTATGGAAA	2.63	5.9	3.71	-0.115	2.83	2.64	0.0916	-0.166
AATACACGGTCACTAGGCCAGAGTAGGTACGAAT	1.85	1.78	2.19	0.0529	0.672	0.48	-0.267	0.314
CTCGAACGGTCGGTTGAGGTGAGTATACGGATAA	0.411	0.215	0.464	-0.356	-0.11	3.27	0.822	-0.341
CGAACTAGGTCAGAACAGGACAGTAAAGGATGAT	2	2.48	3.35	0.613	1.27	3.43	0.235	0.325
GCTTGTGGATCAAGGTTAAGAAAGACTAAGCTAA	0.362	0.34	0.12	0.0412	0.848	1.27	-0.23	0.00536
CAAACTAGGACAAGGTCAAAGTCGGTTTGTGCCA	3.66	4.2	3.68	2.27	4.36	3.84	2.86	3.88
CCGACTGGCGCAAAGGTTACCATACTCAGTACGA	1.81	1.62	0.821	0.55	2.11	1.35	-0.0334	-0.00484
CGTCCAATGTCAAAGGTCAGTGAAGAGATGACGG	4.3	5.61	5.43	1.04	6.57	2.97	0.388	1.07
TCGAGGAGGTTACCAATGGGGCATTCAGCTTTCT	1.69	2.85	1.13	0.716	1.83	1.06	-0.297	0.112
TCATATAGGTAAATGCTAGGTGAGAGTCCGATCT	0.0117	0.257	0.032	1.03	0.42	0.935	-0.108	0.216
AGAATGAGGTTATACGTAGATCAGCGAAGAAAGT	0.428	1.76	0.909	1.41	2.13	1.99	0.0645	0.803
GCTAGCAGGCCACTTGGGTCACTCAATGACGGGC	2.08	1.11	1.41	-0.454	0.892	1.67	0.36	0.24
CAAACTAGGTCACGAAAGGTCCAAGTCGAATGAC	3.73	5.23	5.73	1.55	4.45	3.87	1.39	1.55
TCGAGTAGGTTAGAGGCATTCAGAATGGCGTCGA	-0.851	-0.25	-0.164	-0.37	0.0736	-1.08	-1.15	-0.449
ATCTCTAGGTTACAAGTTCAGTGAAAGAGAGGAC	2.77	2.81	2.37	1.65	1.76	2.02	1.48	2.9
GCATATAGGTAAAACAAGGTGAAAGTCCGATTGT	0.61	0.353	0.33	0.273	0.55	4.2	0.967	0.035

Sequence	PBM binding z-score [1]	PBM binding z-score [2]	PBM binding z-score [3]	PBM binding z-score [4]	PBM binding z-score [5]	PBM binding z-score [6]	PBM binding z-score [7]	PBM binding z-score [8]
ATCGAAAGGTCGAAGATGAGTATACCCACCCGAA	2.11	3.48	3.4	1.35	3.68	1.56	-0.0753	0.844
ATCGAAAGGTCGAATGTGAGTATACCCACCCGAA	2.63	3.91	3.72	1.77	4.23	2.01	-0.0283	1
TGGATGAGGTTATAAGATCAGGGAACGTTGCAAA	0.465	1.53	1.24	0.341	1.97	1.91	0.397	0.65
GCTAGCAGGCCATTTGGGTCACTCAATGACGGGC	2	1.11	1.55	0.0537	0.821	1.94	0.534	0.524
CATCCAAGGTCAATGCTAGGTCAGTGAAAGCATT	4.85	7.59	6.9	3.53	5.4	4.39	2.95	3.16
TCTGGTAGATCAGCAGGTTAAGAAAGCTGGCCAA	-0.132	-0.135	-0.628	0.128	0.256	0.0552	-0.418	-0.56
CCTAGTTGGTCAGGAGGTCAAACACCGGATATGA	4.15	5.37	4.68	1.15	5.72	3.5	1.99	3.16
CGTCCAAGGTCAGAGAAGTCAGTGAATGCCGAGT	3.51	4.3	5.16	2.35	3.37	3.32	1.53	1.64
CCTACCAGGCCAATCTGGGTCACTCAAGGCTTGA	2.5	1.37	1.64	-0.157	1.01	3.84	1.34	0.435
CGTCCAAGGTCAATGCCAGGTCAGTGAAAGCATT	4.92	7.69	6.75	3.86	5.27	4.71	3.6	3.03
CCTTCTGGGCCATCAGGTCATTGATATCAACGTT	2.61	2.3	2.36	0.59	1.46	3.19	2.98	1.83
CAAACTAGGTCCCAGAGGTCAAAGTCCGTGCGTA	4.35	5.07	4.38	2.04	5.62	3.67	1.58	3.87
GCAGACAAGTGAAACGCAGGTAACTCAGGGTGGC	-1	-0.267	-0.436	-0.633	0.115	0.682	-0.967	-0.593
TTTGCTAGGTCAACGATGGTCAGCTAATCTGCTA	3.69	4.05	5.28	1.02	2.67	3.33	1.02	0.00226
TCGAGTAGGTTAGGGGCATTGAGAATGGCGTCGA	0.964	0.14	0.129	0.205	0.572	0.83	0.383	0.492
AATGCAGGGTCATCGTAGGCCAGAGTACGCACAG	3.56	5.5	4.83	3.37	6.16	4.6	0.92	3.45
GATACAGGGTTAGCTAGAGGCCAGAGTATGGAAA	0.99	3.12	0.756	-0.477	0.857	1.23	-0.252	0.162
TCTCGGAGGACACGAAGGTCAGAGTTTTCCAGAG	3.77	3.25	3.92	0.753	2.03	2.83	1.19	1.93
TCATATAGGTAACAGGTGAAAGTCGGTGTGGTAA	1.03	0.519	0.556	1.41	1.11	0.822	0.292	0.21
